Among the data in PubChem BioAssay (NCATS) are Potency values, retold here.

A number with no mark means an inactive call.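 The calls were made as follows: active = compounds whose dose series gives a full or clear partial fitted curve of increased nuclear translocation; inconclusive = weak partial curve or effect only at the top dose; inactive = no dose-dependent translocation response.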
Potency is read from the fitted curve at half-maximal effect.

Sequence of Glucocorticoid receptor (Homo sapiens) (P04150 whole entry, looked up): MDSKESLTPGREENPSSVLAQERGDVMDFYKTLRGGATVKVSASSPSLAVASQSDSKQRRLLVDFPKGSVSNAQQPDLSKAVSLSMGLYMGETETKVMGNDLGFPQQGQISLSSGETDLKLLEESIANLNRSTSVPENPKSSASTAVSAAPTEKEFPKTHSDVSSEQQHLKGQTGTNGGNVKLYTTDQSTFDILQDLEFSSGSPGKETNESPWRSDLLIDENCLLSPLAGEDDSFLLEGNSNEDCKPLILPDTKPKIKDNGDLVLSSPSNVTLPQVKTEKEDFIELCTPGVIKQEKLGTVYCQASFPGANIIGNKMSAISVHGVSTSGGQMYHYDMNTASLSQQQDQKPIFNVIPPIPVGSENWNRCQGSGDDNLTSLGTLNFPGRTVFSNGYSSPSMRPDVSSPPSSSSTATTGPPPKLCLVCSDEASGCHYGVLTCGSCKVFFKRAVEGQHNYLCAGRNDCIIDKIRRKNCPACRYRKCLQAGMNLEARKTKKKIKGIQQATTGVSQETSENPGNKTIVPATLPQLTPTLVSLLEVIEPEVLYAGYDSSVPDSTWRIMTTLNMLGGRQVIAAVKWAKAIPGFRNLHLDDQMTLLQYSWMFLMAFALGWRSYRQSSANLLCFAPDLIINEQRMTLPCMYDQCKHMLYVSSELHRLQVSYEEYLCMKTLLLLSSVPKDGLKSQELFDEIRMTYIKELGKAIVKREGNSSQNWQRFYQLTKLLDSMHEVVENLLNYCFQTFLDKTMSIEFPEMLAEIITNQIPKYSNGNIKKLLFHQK

The experiment concerns the target Glucocorticoid receptor (Homo sapiens) (UniProt P04150). The experiment can be described thus: GR-GFP Redistribution (AID 450). The note with it: U2OS GR-GFP nuclear translocation, laser cytometry, 2 h; series mostly up to 20.6 µM.
On to `Cn1ncc(N=Cc2ccccc2O)c1C(=O)Nc1ccccc1`, for which the Potency is greater than 20.6 µM.

On to `O=C1CC(c2ccccc2)n2nc(N3C(=O)c4ccccc4C3=O)nc2N1` (stereo not drawn), for which the Potency is greater than 20.6 µM.

In the case of `CC(C)OC(=O)CCNc1n[nH]c(=O)[nH]c1=O`, the Potency is greater than 20.6 µM.

For `COCCNc1nc2c(c(=O)n(C)c(=O)n2C)n1Cc1cccc(C(F)(F)F)c1`, the Potency was greater than 20.6 µM.

As for `CN1C(=S)SC(N(O)C(=O)Nc2ccccc2)C1(C)C` (stereo not drawn), the Potency was greater than 20.6 µM.

Turning to `Cc1cc(C)n(C(=O)CNC(=O)C2COc3ccccc3O2)n1` (stereo not drawn), the Potency was greater than 20.6 µM.

Take `CCOc1ccc(-n2c3nc4ccccc4nc3c3c(=O)n(Cc4ccco4)cnc32)cc1`: the Potency was greater than 20.6 µM.

Take `CCNC(=O)Nn1c(C)nnc1C`: the Potency was greater than 20.6 µM.
